Laboratory results taken from PubChem BioAssay.
Activity calls are given as the source filed them.

Experiments:
[1] = E. coli DRC41 culture turbidity changes, primary screen, E. coli filamentation inducer project, strain DRC41, OD650, 48 h (AID 1152);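 further: E. coli MC1000 strain DRC41 lacking acrAB efflux pump and sulA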; details: E. coli DRC41 (acrAB sulA), higher = more signal, called active from +8 up or from −8 down
[2] = small-molecule binders of probe aLefty1, primary screen, biochemical, small-molecule microarray, 635/667 nm fluorescence (AID 1153); details: higher = more signal;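 further: score merges spot fluorescence with signal-to-noise ratio from the scanned slide images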
[3] = PSAC antagonists in infected red cells, primary screen, cell-based, P. falciparum Indochina, OD700, 1 h (AID 1154); details: P. falciparum Indochina infected RBC osmotic lysis, higher = more signal, called active from +8 up or from −8 down
[4] = PSAC antagonists in infected red cells, primary screen, cell-based, P. falciparum Indochina, OD700, 2 h (AID 1155);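 further: lysis reports solute entry through the parasite surface anion channel PSAC; channel blockers reduce lysis of infected cells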; details: P. falciparum Indochina infected erythrocytes, osmotic lysis OD700; higher = more signal, called active from +8 up or from −8 down
[5] = osmotic lysis modulators in infected erythrocytes, primary screen, PSAC antagonist project, cell-based, P. falciparum Indochina, OD700, 3 h (AID 1156); details: higher = more signal, called active from +8 up or from −8 down
[6] = PSAC antagonists in infected red cells, primary screen, cell-based, P. falciparum Indochina, OD700, 18 h (AID 1157); details: P. falciparum Indochina infected erythrocytes, osmotic lysis OD700, 18 h; higher = more signal, called active from +8 up or from −8 down
[7] = modulators of S6 phosphorylation in cells, primary screen, cell-based, A549, cytoblot, luminescence, serum-stimulated (AID 1158); details: A549 phospho-S6 cytoblot, 5 h, higher = more signal;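 further: serum-stimulated A549 lung adenocarcinoma cells; signal is phosphorylated S6 detected by cytoblot immunostaining with HRP secondary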
[8] = target: NADPH oxidase 2 (Homo sapiens) (UniProt P04839); assay: NOX2-dependent H2O2 signal modulators, primary screen, NOX inhibitor project, cell-based, HEK293-NOX2, PMA-stimulated, Amplex Red fluorescence (AID 1159); details: 45 min, higher = more signal, called active from +8 up or from −8 down; further: test concentration not given here
[9] = target: NADPH oxidase 4 (Homo sapiens) (UniProt Q9NPH5); assay: NOX4-dependent H2O2 signal modulators, primary screen, NOX inhibitor project, cell-based, HEK293-NOX4, tetracycline-induced, Amplex Red fluorescence (AID 1160); details: 45 min, higher = more signal, called active from +8 up or from −8 down
[10] = target: NADPH oxidase 5 (Homo sapiens) (UniProt Q96PH1); assay: NOX5-dependent H2O2 signal modulators, primary screen, NOX inhibitor project, cell-based, HEK293-NOX5, Amplex Red fluorescence (AID 1161); details: HEK293-NOX5, ionomycin, 45 min, higher = more signal
Sequence of NADPH oxidase 5 (Homo sapiens) (Q96PH1 whole entry, looked up): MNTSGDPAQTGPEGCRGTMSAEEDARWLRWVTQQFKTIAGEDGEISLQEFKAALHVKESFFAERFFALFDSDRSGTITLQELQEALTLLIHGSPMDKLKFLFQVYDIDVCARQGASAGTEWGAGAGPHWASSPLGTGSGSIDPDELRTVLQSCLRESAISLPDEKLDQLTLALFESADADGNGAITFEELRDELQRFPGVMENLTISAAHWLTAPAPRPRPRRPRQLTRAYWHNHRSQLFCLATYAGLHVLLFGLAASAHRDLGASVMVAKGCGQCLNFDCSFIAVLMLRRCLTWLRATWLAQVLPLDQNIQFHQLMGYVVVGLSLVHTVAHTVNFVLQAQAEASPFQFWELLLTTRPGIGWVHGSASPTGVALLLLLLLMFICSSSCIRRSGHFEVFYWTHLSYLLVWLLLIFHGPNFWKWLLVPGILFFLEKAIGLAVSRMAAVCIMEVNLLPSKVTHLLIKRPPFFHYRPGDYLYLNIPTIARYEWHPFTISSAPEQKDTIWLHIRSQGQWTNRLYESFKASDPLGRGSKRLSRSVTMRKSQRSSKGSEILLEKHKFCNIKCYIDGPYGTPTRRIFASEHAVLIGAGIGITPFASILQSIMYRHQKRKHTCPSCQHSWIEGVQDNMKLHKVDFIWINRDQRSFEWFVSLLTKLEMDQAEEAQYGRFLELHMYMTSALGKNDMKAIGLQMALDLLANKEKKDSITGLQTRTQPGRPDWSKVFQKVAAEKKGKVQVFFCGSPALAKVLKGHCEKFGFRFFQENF

Sequence of NADPH oxidase 2 (Homo sapiens) (P04839 whole entry, looked up): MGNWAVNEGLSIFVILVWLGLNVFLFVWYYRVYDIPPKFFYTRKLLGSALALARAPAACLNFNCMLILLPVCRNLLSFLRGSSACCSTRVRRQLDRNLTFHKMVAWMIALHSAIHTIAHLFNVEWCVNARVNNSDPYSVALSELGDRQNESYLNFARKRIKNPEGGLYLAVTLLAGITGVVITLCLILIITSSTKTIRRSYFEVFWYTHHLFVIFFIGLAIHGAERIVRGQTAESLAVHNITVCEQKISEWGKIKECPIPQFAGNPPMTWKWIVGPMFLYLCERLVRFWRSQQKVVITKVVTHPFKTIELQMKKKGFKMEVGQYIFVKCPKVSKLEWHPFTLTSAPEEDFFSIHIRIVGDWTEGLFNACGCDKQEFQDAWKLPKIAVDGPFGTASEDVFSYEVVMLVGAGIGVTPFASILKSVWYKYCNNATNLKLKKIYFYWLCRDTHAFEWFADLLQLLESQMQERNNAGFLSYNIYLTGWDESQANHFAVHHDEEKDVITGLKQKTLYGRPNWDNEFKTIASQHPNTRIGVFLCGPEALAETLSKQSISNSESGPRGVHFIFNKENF
Sequence of NADPH oxidase 4 (Homo sapiens) (Q9NPH5 whole entry, looked up): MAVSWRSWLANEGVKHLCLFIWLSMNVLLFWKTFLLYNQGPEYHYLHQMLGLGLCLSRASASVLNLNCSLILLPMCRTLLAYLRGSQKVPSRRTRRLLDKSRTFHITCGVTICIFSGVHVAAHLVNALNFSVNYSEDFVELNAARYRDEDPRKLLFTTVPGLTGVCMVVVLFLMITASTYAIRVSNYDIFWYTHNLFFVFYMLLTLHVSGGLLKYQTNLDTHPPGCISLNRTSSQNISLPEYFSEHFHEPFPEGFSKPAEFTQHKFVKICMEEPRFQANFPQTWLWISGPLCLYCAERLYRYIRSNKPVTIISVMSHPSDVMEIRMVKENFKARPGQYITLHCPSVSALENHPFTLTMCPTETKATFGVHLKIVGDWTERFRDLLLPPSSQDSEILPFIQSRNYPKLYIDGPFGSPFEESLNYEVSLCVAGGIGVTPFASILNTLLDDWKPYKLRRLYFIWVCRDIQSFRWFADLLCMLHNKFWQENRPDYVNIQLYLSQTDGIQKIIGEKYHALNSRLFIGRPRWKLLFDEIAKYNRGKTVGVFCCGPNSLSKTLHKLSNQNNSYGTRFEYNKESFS

Row | SMILES | z-score [1] | composite z-score [2] | z-score [3] | z-score [4] | z-score [5] | z-score [6] | z-score [7] | z-score [8] | z-score [9] | z-score [10]
1 | C[C@H]1C2[C@H](Cc3ccccc3)NC(=O)[C@]23C(=O)N[C@@H](Cc2ccccc2)C(=O)N2CCC[C@H]2C(=O)NC/C=C/CC/C=C/C3[C@@H]2O[C@]12C (stereo not given in full) | -0.488 (inactive) | 0.32 | 1.13 (inactive) | 0.186 (inactive) | 0.0233 (inactive) | 0.599 (inactive) | -0.191 | 1.25 (inactive) | 1.11 (inactive) | 1.25
2 | CCCCC(=C=CC[C@@H](O)c1ccccc1OCCO)C[C@@H](O)c1ccccn1 | 0.142 (inactive) | -0.0192 | 11.3 (active) | 1.51 (inactive) | 1.02 (inactive) | 0.894 (inactive) | -0.261 | 1.32 (inactive) | -0.281 (inactive) | -1.41
3 | CO[C@H]1O[C@H](CO)[C@@H](OC(=O)Nc2cccc(F)c2)[C@H](OC(=O)c2cc3ccccc3[nH]2)[C@H]1OC(=O)c1cc2ccccc2[nH]1 | 0.378 (inactive) | -0.0412 | 0.694 (inactive) | -1.02 (inactive) | -0.0952 (inactive) | -0.908 (inactive) | 2.06 | -2.38 (inactive) | -0.453 (inactive) | -3.81
4 | C[N+](C)(C)CCCC[C@@H]1NC(=O)[C@H]2C[C@@H](C(=O)O)[C@@H](c3ccc(O)cc3)N2C1=O | 1.03 (inactive) | 0.0437 | 3.34 (inactive) | 1.17 (inactive) | -2.47 (inactive) | 0.302 (inactive) | 1.2 | -1.77 (inactive) | -1.23 (inactive) | -0.411
5 | COc1ccc([Si](C)(C)[C@@H]2[C@@H](CC(=O)N3CCC[C@H]3CO)O[C@]3(C(=O)N(Cc4cccc(N5C(=O)c6cccc7cccc5c67)c4)c4ccccc43)[C@H]2C)cc1 | 1.63 (inactive) | 0.19 | 3.97 (inactive) | -0.263 (inactive) | -0.16 (inactive) | -1.24 (inactive) | 0.851 | 2.72 (inactive) | 1.31 (inactive) | 2.84
6 | CC(C)C(=C=CC[C@H](O)c1cccc(OCCO)c1)C[C@H](O)c1ccccn1 | 1.21 (inactive) | 0.21 | 7.72 (inactive) | 0.631 (inactive) | 1.96 (inactive) | 0.626 (inactive) | 0.468 | -1.57 (inactive) | 0.362 (inactive) | -1.13
7 | O=C1O[C@@H](c2ccccc2)[C@@H](c2ccccc2)N2[C@@H](c3ccc(OCCO)cc3)[C@]3(C(=O)Nc4ccc(C#CC5=CCCCC5)cc43)[C@@H](C(=O)Nc3nc4ccccc4s3)[C@H]12 | -0.558 (inactive) | -0.0857 | 1.88 (inactive) | 2.03 (inactive) | 1.92 (inactive) | 2.11 (inactive) | -0.579 | 1.01 (inactive) | -0.188 (inactive) | 0.0226
8 | CCOC(=O)C1=CCC(c2ccncc2)N(S(=O)(=O)c2ccc(C)cc2)C1 (stereo not given) | 0.149 (inactive) | 0.13 | 4.24 (inactive) | 1.29 (inactive) | 0.488 (inactive) | 0.953 (inactive) | -0.0707 | 0.168 (inactive) | 0.432 (inactive) | 0.0402
9 | COc1ccc(C(O)C2C=CC3C(=O)N(C)C(=O)C3N2Nc2ccccc2)cc1 (stereo not given) | -0.485 (inactive) | 0.211 | 0.929 (inactive) | 0.865 (inactive) | 0.213 (inactive) | 0.973 (inactive) | -0.423 | -1.26 (inactive) | -2.67 (inactive) | -1.96
10 | NCCCCCCNC(=O)[C@@H]1C[C@@H]2C(=O)NCC(=O)N2[C@@H]1c1cccc(OCCO)c1 | 0.884 (inactive) | 0.0892 | 1.68 (inactive) | 0.774 (inactive) | -0.523 (inactive) | 0.0308 (inactive) | 1.51 | 1.29 (inactive) | 0.934 (inactive) | 1.65
11 | COc1ccc(C(=O)Nc2cccc(CN3C(=O)[C@]4(O[C@H](CC(=O)N(CCO)Cc5ccccc5)[C@@H]([Si](C)(C)c5ccc(OC)cc5)[C@@H]4C)c4ccccc43)c2)cc1 | 0.556 (inactive) | 0.0892 | 4.41 (inactive) | 0.614 (inactive) | 0.0064 (inactive) | 0.795 (inactive) | 0.805 | 0.936 (inactive) | 0.871 (inactive) | 3.51
12 | COCCCNC(=O)[C@@]1(Cc2ccccc2I)c2ccccc2C(=O)N(C2CCCCC2)[C@H]1c1ccc(CO)cc1 | 0.0773 (inactive) | 0.293 | 8.09 (active) | 0.695 (inactive) | 2.44 (inactive) | 0.623 (inactive) | 0.453 | 0.392 (inactive) | -1.2 (inactive) | -3.06
13 | C=C(COC)/C(=C/C[C@@H](OC(C)=O)c1cccc(OCCO)c1)c1cnc2ccccc2c1 | 0.441 (inactive) | 0.106 | 22.7 (active) | 4.9 (inactive) | 0.377 (inactive) | 1.58 (inactive) | 0.249 | -1.21 (inactive) | -0.77 (inactive) | -2.27
14 | COc1ccc([Si](C)(C)[C@@H]2[C@@H](CC(=O)N(CCO)Cc3ccccc3)O[C@]3(C(=O)N(Cc4cccc(I)c4)c4ccccc43)[C@H]2C)cc1 | -0.307 (inactive) | 0.0464 | 4.63 (inactive) | 1.5 (inactive) | -0.0382 (inactive) | 1.14 (inactive) | 0.32 | -0.953 (inactive) | 1.19 (inactive) | 1.43
15 | COc1ccc(CCNC(=O)[C@@]2(C)c3ccccc3C(=O)N(Cc3ccc(OC(F)(F)F)cc3)[C@H]2c2ccc(CO)cc2)cc1 | -0.933 (inactive) | -0.588 | 7.22 (inactive) | 1.67 (inactive) | 1.79 (inactive) | 1.16 (inactive) | 0.029 | -0.61 (inactive) | -0.547 (inactive) | -1.23
16 | O=C1C[C@@](C(=O)NCC(F)(F)F)(c2ccc([N+](=O)[O-])cc2)[C@@H](c2ccc(CO)cc2I)N1CC12CC3CC(CC(C3)C1)C2 | 0.662 (inactive) | 0.383 | 22.4 (active) | 5.06 (inactive) | -0.0836 (inactive) | 0.69 (inactive) | 2.26 | 1 (inactive) | -0.564 (inactive) | 0.733
17 | CC[C@@H](O[Si](C#C[Si](C(C)C)(C(C)C)C(C)C)(C(C)C)C(C)C)c1cn(Cc2cccc(Cl)c2)nn1 | 1.2 (inactive) | 0.106 | -0.0842 (inactive) | 0.523 (inactive) | -0.559 (inactive) | 0.0622 (inactive) | -0.559 | -0.16 (inactive) | -0.839 (inactive) | -1.62
18 | C=C(COC)C(=O)CC[C@H](OC(C)=O)c1ccccc1OCCO | 0.618 (inactive) | -0.176 | 1.91 (inactive) | -0.291 (inactive) | 0.537 (inactive) | -1.49 (inactive) | 1.2 | -1.57 (inactive) | 0.456 (inactive) | -1.41
